Assay outcomes: PubChem, National Center for Advancing Translational Sciences (NCATS)
FMDV inh: High Throughput Screening for Foot and Mouth Disease Virus Antivirals; FMDV antiviral cell-based qHTS; Potency, µM (series often up to 57.9 µM), most hits filed as inhibitors; 1.2% of 410,000 active; AID 1159524, 2015; calls by dose curve; tested in HEK293T cells; further: read-out not given here; nearly all actives have a fitted effect of over 45% in size
HCMV antiviral: qHTS Assay for inhibitors of the human cytomegalovirus (HCMV). HFF cells, HCMV-luciferase reporter, 72 h; hits give low values. 4.5% of 410,000 active. activity change, negative = inhibition, % at 57.5 µM; in the data active means activity change below about -60%; inconclusive means no clear call, values can overlap the other calls; inactive means above about -39%
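After 16 h attachment at 37C, HFF cells received test compound and HCMV-luciferase (1 PFU/cell); reporter luminescence read 72 h later, data normalized against buffer-only and known inhibitor Salinomycin.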
HCV inh: qHTS Assay for Inhibitors of Hepatitis C Virus (HCV); Huh7.5.1 HCVcc-Cre infection, luciferase reporter, 44 h; Potency, µM (top dose mostly 41.8 µM), actives largely listed as inhibitors; 3.4% of 340,000 active; AID 651820, 2012
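Whole-lifecycle infectious HCVcc-Cre system; cells 1,000/well, compound then virus (~0.5 moi) added 4 h after plating, 44 h culture. Luciferase read 15 sec following 15 min substrate incubation, room temp.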
Vaccinia Venus: qHTS for Stage-Specific Inhibitors of Vaccinia Orthopoxvirus: Venus Reporter Primary qHTS | Vaccinia virus Venus reporter expression, fluorescence | Potency, µM (highest dose often 36.5 µM), actives largely listed as inhibitors | 0.46% of 330,000 active; calls by dose curve; tested in A549 cells; further: nearly all actives have a fitted effect of over 30% in size
Vaccinia mCherry: qHTS for Stage-Specific Inhibitors of Vaccinia Orthopoxvirus: mCherry Reporter Primary qHTS; AID 720579, 2013; Potency, µM (titrated, usually from 36.5 µM), actives largely listed as inhibitors; Vaccinia virus mCherry reporter infection, fluorescence; 0.63% of 310,000 active; calls by dose curve; tested in A549 cells; further: nearly all actives have a fitted effect of over 35% in size
Giardia FBPA inh: qHTS Assay for Inhibitors of Fructose-1,6-bisphosphate Aldolase from Giardia Lamblia; Potency, µM (doses to about 59.6 µM), hits mostly inhibitors; purified Giardia FBPA; 0.71% of 290,000 active; AID 2451, 2010; further: nearly all actives have a fitted effect of over 55% in size
Target sequence (A8B2U2 whole entry, looked up): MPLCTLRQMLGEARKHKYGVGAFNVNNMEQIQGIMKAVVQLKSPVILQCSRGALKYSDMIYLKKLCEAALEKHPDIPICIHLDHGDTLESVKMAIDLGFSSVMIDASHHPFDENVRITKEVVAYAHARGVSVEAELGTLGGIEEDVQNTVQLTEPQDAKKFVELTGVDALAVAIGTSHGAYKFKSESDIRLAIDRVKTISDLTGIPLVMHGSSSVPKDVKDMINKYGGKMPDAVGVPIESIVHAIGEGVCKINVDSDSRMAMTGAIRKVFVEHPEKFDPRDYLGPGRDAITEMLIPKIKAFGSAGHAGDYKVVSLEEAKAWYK
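Giardia FBPA (40 nM reagent) was preincubated 10 min at RT with compound (up to 57.5 uM final), then substrate plus GAPDH/TPI/NAD/arsenate coupling system with diaphorase/resazurin was added; resorufin fluorescence (525/598 nm) was read after 20 min.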
Hits are given with their value; n = inactive; u = inconclusive; x = no result given; ! = not confirmed by another sample. Shown are actives, neighbours in structure and some others; about 7.5% of the full set was active somewhere. Unless noted, the call rests on the fitted dose curve; in most records, active means well fitted curve in the direction sought with a large enough effect; inconclusive means small, poorly fitted or top-dose-only effect, or another doubt; inactive means no such curve, though single readings can be large; an effect the other way counts as inactive or inconclusive.

SMILES	FMDV inh	HCMV antiviral	HCV inh	Vaccinia Venus	Vaccinia mCherry	Giardia FBPA inh
Cc1ccc(C(=O)NCCCNC(=O)c2ccco2)cc1C	n	n	n	n	n	n
CCOc1ccc2nc(NC(=O)C3CCCN(S(=O)(=O)c4cccs4)C3)sc2c1 (stereo not given)	u	n	14µM	u	x	n
CC(=O)Nc1nonc1-c1nnc(SCC(=O)Nc2ccccc2Cl)n1C	n	n	x	n	n	x
Cc1ccc(N/N=C/c2c(C)c(C#N)c(=O)n(C)c2O)cc1C	n	n	n	n	n	12.6µM
O=C(CSc1nc2ccc([N+](=O)[O-])cc2s1)NCC1CCCO1 (stereo not given)	n	-71	u	n	n	n
COc1ccc(-c2cc(-c3ccccc3)nc(N3CCCC3)n2)cc1OC	n	n	3.5µM	x	x	n
Cc1ccccc1C(=O)N1CCc2c(cnc(C)c2CNC(=O)CN2CCCCC2)C1	n	x	x	n	n	x
CC(=O)Nc1sc2c(c1C(c1ccccc1)N1CCOCC1)CCCC2 (stereo not given)	u	n	n	n	n	n
CC(C)NC(=O)N1CCCN(c2nc3ccc(Cl)cc3s2)CC1	n	u	4µM	n	n	n
COc1ccc(-c2cc(C(F)(F)F)nc(NC3CCCC3)n2)cc1OC	n	n	2.2µM	x	x	n
Cc1ccc(OCc2nc(-c3ccccn3)no2)c(Br)c1	n	n	n	x	x	n
COCCNc1nc(NCc2ccccc2OC)c2sccc2n1	u	u	x	n	u	x
Cc1[nH]n(-c2ccccc2)c(=O)c1N=Nc1ccccc1C(=O)O	n	n	n	x	x	n
CC[C@]12c3[nH]c4ccc(Cl)cc4c3CCN1C(=O)[C@@H](CC(=O)NCC13CC4CC(CC(C4)C1)C3)C[C@@H]2C(=O)N1CCN(C(=O)C2CC2)CC1	u	n	u	10µM	n	x
Clc1ccc2nc(C3CCN(Cc4ccccc4)CC3)[nH]c2c1	n	n	u	n	n	n
Nc1ccn(CC(=O)NCCCc2ccccc2)c(=O)n1	n	-80.5	n	n	n	x
O=C(N1CCN(c2cccc(Cl)c2)CC1)C1(c2cccs2)CCOCC1	35.5µM	u	u	n	n	n
CCN(CC)c1ccc(C(=O)NNC(=O)C2CCN(c3ncnc4sc(C)c(C)c34)CC2)cc1	11µM	n	x	n	n	x
CCOc1cc(-c2cc(-c3ccc(C)cc3)nc(N)c2C#N)ccc1O	u	n	25µM	x	x	n
CCC(=O)N1CCc2cc(Br)cc(S(=O)(=O)N3CCC(C(=O)Nc4ccccc4CC)CC3)c21	n	n	x	n	n	x
CCOC(=O)c1c(NC(=O)CSc2nc3c(c(=O)n(C)c(=O)n3C)n2C(C)C)sc(C)c1C	x	x	n	n	n	n
C=C1CC2C(=O)N(Cc3ccccc3)C(C(=O)OCC)(C(=O)OCC)C1N2C(=O)OC(C)(C)C (stereo not given)	n	n	n	n	n	n
O=C(c1ccco1)N1CCN(C(=O)c2cc(-c3ccccc3)nc3ccccc23)CC1	n	n	n	n	n	n
Cc1ccc(NC(=O)NC(=O)CN2CCN(c3ccc(O)cc3)CC2)c(C)c1	n	-81	u	n	u	u
COC(=O)c1cccc(NC(=O)c2ccc(S(=O)(=O)N(C)c3ccccc3OC)cc2)c1	35µM	n	x	n	n	x
SMILES	FMDV inh	HCMV antiviral	HCV inh	Vaccinia Venus	Vaccinia mCherry	Giardia FBPA inh
CC[C@]12c3[nH]c4cc(CCC(=O)N(C)C)ccc4c3CCN1C(=O)[C@@H](CC(=O)NC/C=C(\C)CCC=C(C)C)C[C@@H]2C(=O)N1CCN(C(=O)c2ccco2)CC1	u	x	u	u	n	x
O=C1NC[C@H](CCCCN2C[C@H](Cc3ccccc3)N(CCC3CCCCC3)C(=O)C2=O)N(CCC2CCCCC2)C1=O	40µM	n	x	u	u	x
COc1ccc(CN2C(=O)C(n3c(C)ccc3C)c3cc(OC)ccc32)cc1 (stereo not given)	x	n	x	x	x	x
COc1ccc2[nH]c(-c3ccccc3)cc(=O)c2c1	x	x	x	x	x	n
O=C(COC(=O)CCN1C(=O)/C(=C\C=C\c2ccccc2)SC1=S)Nc1cc(F)ccc1F	u	-62	n	n	n	n
CCCN(CCC)Cc1c(C(=O)N/N=C/C(C)=C\c2ccco2)nnn1-c1nonc1N	n	u	8.91µM	u	10µM	u
CCOc1ccc(C(=O)Nc2ccc(C(=O)N3CCOCC3)cc2)c(OCC)c1	n	n	14.1µM	n	n	x
NC(=O)C1(N2CCCCC2)CCN(c2ccc3nnc(-c4ccccc4)n3n2)CC1	n	n	n	u	n	n
COc1ccc(OC)c(COC(=O)c2cc([N+](=O)[O-])ccc2N2CCOCC2)c1	n	n	8.9µM	x	x	x
Cc1ccc(S(=O)(=O)N2CCOCC2)cc1NC(=O)COC(=O)c1ccc(Cl)nc1	n	n	n	n	n	x
CCCc1nnc(N2C(=O)c3oc4ccc(F)cc4c(=O)c3C2c2ccc(C(=O)OC)cc2)s1 (stereo not given)	n	n	x	n	n	x
COc1cccc(-n2c(SCC(=O)Nc3c(C)cc(C)cc3C)nc3c([nH]c4ccccc43)c2=O)c1	n	-80	x	n	n	x
COc1ccc(/C=C/c2nc(C#N)c(N3CCCCC3)o2)cc1OC	n	n	x	n	n	x
COc1ccc(OC)c(CNc2nc3ccccc3n2CCN2CCCCC2)c1	n	n	11µM	x	x	n
O=C(NCCc1ccncc1)c1cnn(-c2ncc3c(n2)-c2ccccc2CCC3)c1C1CC1	n	x	x	n	n	x
N#C/C(=C/c1ccc(N2CCCCCC2)o1)c1ccc(F)cc1	n	x	u	n	n	x
CCCN1CNc2c(c(=O)[nH]c(=S)n2CCc2cccc(OC)c2OC)C1	x	x	x	n	n	x
Cc1c(CN2CCC(CO)(CCOc3ccccc3)CC2)[nH]c2c(Cl)cccc12	n	n	14.1µM	u	u	n
CC(=O)c1cccc(NC(=O)Nc2cccnc2)c1	n	-76.8	n	n	n	n
Cc1ccc(NC(=O)c2ccccc2)cc1C	n	n	n	n	n	x
Cc1nc2[nH]c(=O)[nH]c(=O)c2[nH]1	n	x	x	x	x	n
CC(=O)Nc1ccc2c3c(cccc13)C(=O)N(c1ccccc1)C2=O	n	-60.4	n	n	n	n
NC(=S)NCCC[C@H](N)C(=O)O	n	x	x	n	n	x
O=C(CSc1nnc2c(n1)[nH]c1ccccc12)N1CCCCC1	n	u	u	n	n	x
